# Results filed as inconclusive are left out. Active and inactive are the calls of the source. How the source made its calls: active means hit-call score of the fitted dose curve at least 0.9, where 1 is the maximum; inconclusive means response in the unintended direction; inactive means score below 0.9.
# Tests used:
# [1] = target: human Adrenergic, Alpha 2c Receptor (Adra2C), ADRA2C (gene 152) (UniProt P18825); assay: NVS_GPCR_hAdra2C: NovaScreen (NVS) G Protein-Coupled Receptor Assay for human Adrenergic, Alpha 2c Receptor (Adra2C) (AID 2283259)
# In short: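 Radioligand binding on Sf9-expressed receptor membranes, 1 h after chemical dosing, filter-based scintillation read-out. Loss of binding fitted positively versus DMSO; primary duplicate screen at 25 uM, actives retested in concentration series.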
# [2] = target: human Adenosine A2a Receptor (AdoRA2a), ADORA2A (gene 135) (UniProt P29274); assay: NVS_GPCR_hAdoRA2a: NovaScreen (NVS) G Protein-Coupled Receptor Assay for human Adenosine A2a Receptor (AdoRA2a) (AID 2283256)
# In short: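 Radioligand displacement on HEK293-derived membrane protein, cell-free; filter-based scintillation counting 1.5 hours after dosing, loss of signal vs DMSO. Single-point duplicate screen at 25 uM, actives retested in concentration series.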
# [3] = target: human Adenosine A1 Receptor (AdoRA1), ADORA1 (gene 134) (UniProt P30542); assay: NVS_GPCR_hAdoRA1: NovaScreen (NVS) G Protein-Coupled Receptor Assay for human Adenosine A1 Receptor (AdoRA1) (AID 2283254)
# Description: (§1) NVS_GPCR_hAdoRA1 is a biochemical, single-readout assay that uses extracted gene-proteins from Human cortical membranes in a tissue-based cell-free assay. Measurements were taken 1 hour after chemical dosing in a 96-well plate.NVS_GPCR_hAdoRA1 is one of one assay component(s) measured or calculated from the NVS_GPCR_hAdoRA1 assay. It is designed to make measurements of radioligand binding, a form of binding reporter, as detected with scintillation counting signals by Filter-based radiodetection technology.Data from the assay component NVS_GPCR_hAdoRA1 was analyzed into 1 assay endpoint. This assay endpoint, NVS_GPCR_hAdoRA1, was analyzed in the positive analysis fitting direction relative to DMSO as the negative control and baseline of activity. Using a type of binding reporter, loss-of-signal activity can be used to understand changes in the binding as they relate to the gene ADORA1. Furthermore, this assay endpoint can be referred to as a primary readout, because the performed assay has only produced 1 assay endpoint. To generalize the intended target to other relatable targets, this assay endpoint is annotated to the gpcr intended target family, where the subfamily is rhodopsin-like receptor.
# (§2) Binding assays used specific radioligands (tritiated, iodinated) with non-radioactive competitive displacement ligands in agonist or antagonist protocols (as indicated) and various reference compounds and inhibitors to titrate specific binding to receptors and transporters. Most enzyme assays (CYPs, kinases, phosphatases, proteases, HDACs) used recombinant protein and specific substrates (fluorescence mostly, some colorimetric and radioactive) and inhibitors, followed by a biochemical separation of substrate and product. All assays for the biochemical HTS were initially run in duplicate at a single concentration (10 uM for CYP450 assays and 25 uM for all others). […] Each assay was run with positive and negative controls, and concurrent controls on every plate. The follow-up (secondary) screen tested active chemical-pairs in concentration series, as well as a few additional assays not tested in the primary screen, some selected negative inactives, and several cases re-run in the concentration series for confirmatory purposes.
# [4] = target: human Serotonin, 5-Hydroxytryptamine Receptor 5A (5HT5A), HTR5A (gene 3361) (UniProt P47898); assay: NVS_GPCR_h5HT5A: NovaScreen (NVS) G Protein-Coupled Receptor Assay for human Serotonin, 5-Hydroxytryptamine Receptor 5A (5HT5A) (AID 2283251)
# In short: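 Cell-free radioligand displacement binding on HEK293-derived membrane protein, 1 h incubation, filter-based scintillation counting. Primary screen in duplicate at 25 uM, actives followed in concentration series; loss of signal fitted versus DMSO.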
# [5] = target: human Serotonin, 5-Hydroxytryptamine Receptor 7 (5HT7), HTR7 (gene 3363) (UniProt P34969); assay: NVS_GPCR_h5HT7: NovaScreen (NVS) G Protein-Coupled Receptor Assay for human Serotonin, 5-Hydroxytryptamine Receptor 7 (5HT7) (AID 2283255);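 further: hits reduce specific radioligand binding relative to DMSO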
# In short: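 Radioligand displacement on membranes from CHO cells expressing human 5HT7, 1 h incubation, filter-based scintillation counting. Primary screen used a single 25 uM concentration in duplicate; actives were followed up in concentration series.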
# [6] = target: human Adrenergic, Beta 1 Receptor (Adrb1), ADRB1 (gene 153) (UniProt P08588); assay: NVS_GPCR_hAdrb1: NovaScreen (NVS) G Protein-Coupled Receptor Assay for human Adrenergic, Beta 1 Receptor (Adrb1) (AID 2283258)
# In short: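 Cell-free radioligand displacement on receptor from human neuroepithelioma cells; 2 h after dosing, filter-based scintillation counting. Primary screen in duplicate at 25 uM, actives retested in concentration series; loss of signal vs DMSO baseline.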
# [7] = target: guinea pig Opioid, Kappa 1 Receptor (OpiateK), OPRK1 (gene 100135587) (UniProt P41144); assay: NVS_GPCR_gOpiateK: NovaScreen (NVS) G Protein-Coupled Receptor Assay for guinea pig Opioid, Kappa 1 Receptor (OpiateK) (AID 2283252);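 further: radioligand displacement from kappa opioid receptor in guinea pig cerebellar membranes; active means reduced radioligand binding relative to DMSO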
# Description: as §1, with “NVS_GPCR_gOpiateK” for “NVS_GPCR_hAdoRA1”, “Guinea pig cerebellar” for “Human cortical”, “2 hours” for “1 hour”, “48-well plate.NVS_GPCR_gOpiateK” for “96-well plate.NVS_GPCR_hAdoRA1”, “NVS_GPCR_gOpiateK,” for “NVS_GPCR_hAdoRA1,”, “Oprk1.” for “ADORA1.”
# as §2
# [8] = target: human Serotonin, 5-Hydroxytryptamine Receptor 6 (5HT6), HTR6 (gene 3362) (UniProt P50406); assay: NVS_GPCR_h5HT6: NovaScreen (NVS) G Protein-Coupled Receptor Assay for human Serotonin, 5-Hydroxytryptamine Receptor 6 (5HT6) (AID 2283253)
# In short: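 Radioligand binding to 5HT6 in HEK293-derived membranes, cell-free, 1 h after dosing; bound ligand measured by filter-based scintillation counting. Primary screen in duplicate at 25 uM; actives retested in concentration series.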
# [9] = test system: guinea pig Muscarinic, Peripheral (Mperiperal) Receptor, Non-selective Binding, gene 100379235; assay: NVS_GPCR_gMPeripheral_NonSelective: NovaScreen (NVS) G Protein-Coupled Receptor Assay for guinea pig Muscarinic, Peripheral (Mperiperal) Receptor, Non-selective Binding (AID 2283250)
# In short: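 Guinea pig bladder membranes, radioligand binding read 1 h after dosing by filter scintillation counting; loss of signal vs DMSO. Primary duplicate screen at 25 uM, then concentration-response up to 50 uM.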
# [10] = target: human Adrenergic, Alpha 2A Receptor (Adra2A), ADRA2A (gene 150) (UniProt P08913); assay: NVS_GPCR_hAdra2A: NovaScreen (NVS) G Protein-Coupled Receptor Assay for human Adrenergic, Alpha 2A Receptor (Adra2A) (AID 2283257)
# In short: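 Radioligand filter-binding was run on HT29-derived membranes, cell-free, read by scintillation counting 1 h after dosing. Primary screening was in duplicate at 25 uM, with concentration series in follow-up. Loss of signal versus DMSO indicates displacement.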
# Chain of human Serotonin, 5-Hydroxytryptamine Receptor 5A (5HT5A), HTR5A (gene 3361) (P47898 whole entry, looked up): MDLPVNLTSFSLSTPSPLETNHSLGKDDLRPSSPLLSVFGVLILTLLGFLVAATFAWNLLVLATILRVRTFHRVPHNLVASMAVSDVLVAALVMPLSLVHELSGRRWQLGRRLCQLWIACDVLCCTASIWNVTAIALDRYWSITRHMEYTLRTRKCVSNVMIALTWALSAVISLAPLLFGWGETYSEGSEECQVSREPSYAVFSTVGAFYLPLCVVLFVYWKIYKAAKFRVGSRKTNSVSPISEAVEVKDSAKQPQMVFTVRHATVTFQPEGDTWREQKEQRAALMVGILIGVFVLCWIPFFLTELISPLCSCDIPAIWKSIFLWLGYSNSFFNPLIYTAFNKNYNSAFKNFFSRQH
# Chain of guinea pig Opioid, Kappa 1 Receptor (OpiateK), OPRK1 (gene 100135587) (P41144 whole entry, looked up): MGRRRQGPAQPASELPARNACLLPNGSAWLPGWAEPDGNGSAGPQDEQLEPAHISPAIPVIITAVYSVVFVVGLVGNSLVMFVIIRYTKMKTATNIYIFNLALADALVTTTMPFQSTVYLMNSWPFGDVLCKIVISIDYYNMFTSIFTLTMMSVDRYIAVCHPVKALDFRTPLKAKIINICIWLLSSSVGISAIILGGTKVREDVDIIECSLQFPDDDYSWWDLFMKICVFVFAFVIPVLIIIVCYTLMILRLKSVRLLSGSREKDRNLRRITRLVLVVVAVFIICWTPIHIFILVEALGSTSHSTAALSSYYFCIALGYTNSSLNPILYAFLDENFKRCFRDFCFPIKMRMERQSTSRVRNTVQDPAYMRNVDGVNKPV
# Chain of human Adenosine A1 Receptor (AdoRA1), ADORA1 (gene 134) (P30542 whole entry, looked up): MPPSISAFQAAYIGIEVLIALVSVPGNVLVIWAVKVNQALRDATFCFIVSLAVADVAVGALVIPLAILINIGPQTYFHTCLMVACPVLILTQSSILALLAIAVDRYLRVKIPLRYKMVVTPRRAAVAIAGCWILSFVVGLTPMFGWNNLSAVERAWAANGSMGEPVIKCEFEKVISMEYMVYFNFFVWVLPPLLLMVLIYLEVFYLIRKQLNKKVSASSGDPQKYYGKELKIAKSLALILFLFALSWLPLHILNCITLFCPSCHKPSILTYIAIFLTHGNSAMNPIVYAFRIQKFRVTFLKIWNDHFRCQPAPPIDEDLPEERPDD
# Chain of human Adenosine A2a Receptor (AdoRA2a), ADORA2A (gene 135) (P29274 whole entry, looked up): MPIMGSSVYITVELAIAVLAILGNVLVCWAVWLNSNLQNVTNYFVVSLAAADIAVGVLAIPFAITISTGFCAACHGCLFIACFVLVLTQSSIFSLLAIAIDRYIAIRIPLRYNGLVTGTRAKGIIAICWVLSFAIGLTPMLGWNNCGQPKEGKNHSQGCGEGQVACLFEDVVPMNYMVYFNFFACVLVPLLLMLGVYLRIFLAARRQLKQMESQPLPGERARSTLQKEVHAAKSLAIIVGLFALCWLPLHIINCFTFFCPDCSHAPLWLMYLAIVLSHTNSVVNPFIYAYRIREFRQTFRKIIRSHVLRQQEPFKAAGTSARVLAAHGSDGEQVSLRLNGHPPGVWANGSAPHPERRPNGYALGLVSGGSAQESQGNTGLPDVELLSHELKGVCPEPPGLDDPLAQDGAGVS
# Chain of human Adrenergic, Alpha 2c Receptor (Adra2C), ADRA2C (gene 152) (P18825 whole entry, looked up): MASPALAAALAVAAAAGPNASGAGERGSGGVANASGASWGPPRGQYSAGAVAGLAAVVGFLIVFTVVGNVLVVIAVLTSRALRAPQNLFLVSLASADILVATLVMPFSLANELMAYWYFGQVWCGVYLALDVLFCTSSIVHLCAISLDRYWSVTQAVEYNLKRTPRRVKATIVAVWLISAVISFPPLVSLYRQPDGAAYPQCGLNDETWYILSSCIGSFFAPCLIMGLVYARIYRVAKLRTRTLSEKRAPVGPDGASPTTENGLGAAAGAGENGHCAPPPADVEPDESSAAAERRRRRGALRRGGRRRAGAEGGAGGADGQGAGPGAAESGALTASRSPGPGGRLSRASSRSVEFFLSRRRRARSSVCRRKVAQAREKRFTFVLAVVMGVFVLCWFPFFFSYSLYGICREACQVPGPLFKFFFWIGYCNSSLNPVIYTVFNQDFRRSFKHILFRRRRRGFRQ
# Chain of human Serotonin, 5-Hydroxytryptamine Receptor 6 (5HT6), HTR6 (gene 3362) (P50406 whole entry, looked up): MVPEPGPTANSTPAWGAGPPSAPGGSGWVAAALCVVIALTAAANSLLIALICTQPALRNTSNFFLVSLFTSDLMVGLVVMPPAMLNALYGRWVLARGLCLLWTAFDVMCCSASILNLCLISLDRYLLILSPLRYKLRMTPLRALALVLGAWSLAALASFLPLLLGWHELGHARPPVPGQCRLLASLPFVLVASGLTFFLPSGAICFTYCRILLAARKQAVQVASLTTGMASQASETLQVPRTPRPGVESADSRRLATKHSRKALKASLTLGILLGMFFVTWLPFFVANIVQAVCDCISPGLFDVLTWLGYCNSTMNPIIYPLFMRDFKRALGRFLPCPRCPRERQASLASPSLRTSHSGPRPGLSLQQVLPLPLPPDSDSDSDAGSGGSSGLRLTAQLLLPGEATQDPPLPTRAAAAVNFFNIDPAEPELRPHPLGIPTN
# Chain of human Serotonin, 5-Hydroxytryptamine Receptor 7 (5HT7), HTR7 (gene 3363) (P34969 whole entry, looked up): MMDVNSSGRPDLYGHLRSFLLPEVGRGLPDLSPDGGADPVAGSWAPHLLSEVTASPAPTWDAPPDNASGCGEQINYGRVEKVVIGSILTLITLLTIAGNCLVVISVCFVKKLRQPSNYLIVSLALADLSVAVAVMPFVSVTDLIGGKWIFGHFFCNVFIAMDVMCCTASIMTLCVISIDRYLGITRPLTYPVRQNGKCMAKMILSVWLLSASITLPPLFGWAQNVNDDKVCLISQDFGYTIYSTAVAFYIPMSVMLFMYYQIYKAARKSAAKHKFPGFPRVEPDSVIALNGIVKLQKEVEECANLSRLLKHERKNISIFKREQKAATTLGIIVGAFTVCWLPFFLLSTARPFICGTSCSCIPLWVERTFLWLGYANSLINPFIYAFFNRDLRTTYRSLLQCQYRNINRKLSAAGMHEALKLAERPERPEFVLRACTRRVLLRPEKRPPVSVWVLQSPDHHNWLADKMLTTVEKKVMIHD
# Chain of human Adrenergic, Alpha 2A Receptor (Adra2A), ADRA2A (gene 150) (P08913 whole entry, looked up): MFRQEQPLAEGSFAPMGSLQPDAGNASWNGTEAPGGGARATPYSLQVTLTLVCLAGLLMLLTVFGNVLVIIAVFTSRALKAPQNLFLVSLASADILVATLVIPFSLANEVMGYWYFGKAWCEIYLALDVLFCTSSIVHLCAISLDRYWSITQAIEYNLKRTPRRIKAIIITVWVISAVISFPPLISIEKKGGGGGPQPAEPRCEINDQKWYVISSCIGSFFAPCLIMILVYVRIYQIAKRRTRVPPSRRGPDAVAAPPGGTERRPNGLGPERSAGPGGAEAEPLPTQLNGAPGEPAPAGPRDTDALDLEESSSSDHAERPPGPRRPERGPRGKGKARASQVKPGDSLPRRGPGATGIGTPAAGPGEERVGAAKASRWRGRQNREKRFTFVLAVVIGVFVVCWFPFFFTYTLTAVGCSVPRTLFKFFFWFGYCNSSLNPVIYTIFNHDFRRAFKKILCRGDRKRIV
# Chain of human Adrenergic, Beta 1 Receptor (Adrb1), ADRB1 (gene 153) (P08588 whole entry, looked up): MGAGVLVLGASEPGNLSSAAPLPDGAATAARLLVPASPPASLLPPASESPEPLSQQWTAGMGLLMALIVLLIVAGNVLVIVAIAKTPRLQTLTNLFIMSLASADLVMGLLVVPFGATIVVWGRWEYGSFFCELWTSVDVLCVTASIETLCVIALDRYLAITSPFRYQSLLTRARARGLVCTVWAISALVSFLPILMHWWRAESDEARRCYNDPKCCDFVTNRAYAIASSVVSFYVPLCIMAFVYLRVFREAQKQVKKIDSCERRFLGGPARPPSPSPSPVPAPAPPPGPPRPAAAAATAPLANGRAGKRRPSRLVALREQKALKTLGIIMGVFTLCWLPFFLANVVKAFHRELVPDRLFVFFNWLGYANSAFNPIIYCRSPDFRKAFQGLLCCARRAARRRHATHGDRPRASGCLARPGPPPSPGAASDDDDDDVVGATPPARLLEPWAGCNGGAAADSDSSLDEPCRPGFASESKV
structure (smiles),measurement,setting,value
CC1(C)CON(Cc2ccccc2Cl)C1=O,outcome,[1],inactive
Nc1c(Cl)c(F)nc(OCC(=O)O)c1Cl,outcome,[1],inactive
Cc1cc(C)nc(Nc2ccccc2)n1,AC50,[2],10.9 µM (active)
CCOc1cc(C(C)(C)C)ccc1C1COC(c2c(F)cccc2F)=N1 (centres undefined),outcome,[3],inactive
CC(C)=CC1C(C(=O)OCc2coc(Cc3ccccc3)c2)C1(C)C (centres undefined),AC50,[4],25 µM (active)
same,outcome,[5],inactive
same,AC50,[6],25 µM (active)
same,AC50,[1],25 µM (active)
CCCCC(O)(Cn1cncn1)c1ccc(Cl)cc1Cl (centres undefined),outcome,[4],inactive
same,AC50,[7],17.8 µM (active)
same,outcome,[8],inactive
same,AC50,[5],16.6 µM (active)
CCOP(=S)(OCC)Oc1nc(Cl)n(C(C)C)n1,AC50,[3],8.95 µM (active)
Nc1cnn(-c2ccccc2)c(=O)c1Cl,AC50,[3],8.18 µM (active)
same,AC50,[2],32.6 µM (active)
CO/N=C(/C1=NOCCO1)c1ccccc1Oc1ncnc(Oc2ccccc2Cl)c1F,outcome,[4],inactive
same,outcome,[7],inactive
same,outcome,[3],inactive
COP(=S)(OC)SCn1nnc2ccccc2c1=O,outcome,[9],inactive
same,AC50,[3],9.98 µM (active)
same,outcome,[2],inactive
N#Cc1c[nH]cc1-c1cccc2c1OC(F)(F)O2,outcome,[8],inactive
CN/C(=N\[N+](=O)[O-])NCc1cnc(Cl)s1,outcome,[4],inactive
CC(C)N1C(=O)N(c2ccccc2)CSC1=NC(C)(C)C,outcome,[4],inactive
same,outcome,[8],inactive
CCCN(CC)CC1COC2(CCC(C(C)(C)C)CC2)O1 (centres undefined),outcome,[9],inactive
same,AC50,[7],14.3 µM (active)
same,AC50,[5],8 µM (active)
same,AC50,[10],3.99 µM (active)
CCN(CC)C(=O)C(C)Oc1cccc2ccccc12 (centres undefined),AC50,[7],25 µM (active)
CC1(C)C(C(=O)OC(C#N)c2cccc(Oc3ccccc3)c2)C1(C)C (centres undefined),AC50,[4],25 µM (active)
same,AC50,[5],25 µM (active)
OC(c1ccc(Cl)cc1)(c1ccc(Cl)cc1)C(Cl)(Cl)Cl,outcome,[4],inactive
same,outcome,[5],inactive
COCC(C)N(C(=O)CCl)c1c(C)csc1C (centres undefined),AC50,[7],15.5 µM (active)
COP(=O)(OC)O/C(C)=C/C(=O)N(C)C,outcome,[9],inactive
CCOC(=O)C(C)OC(=O)c1cc(Oc2ccc(C(F)(F)F)cc2Cl)ccc1[N+](=O)[O-] (centres undefined),AC50,[4],6.67 µM (active)
same,AC50,[5],15.3 µM (active)
CCOc1nc(F)cc2nc(S(=O)(=O)Nc3c(Cl)cccc3Cl)nn12,outcome,[9],inactive
CC1(C)C(C=C(Cl)Cl)C1C(=O)OC(C#N)c1cccc(Oc2ccccc2)c1 (centres undefined),outcome,[4],inactive
same,AC50,[5],6.91 µM (active)
O=C1C2CC=CCC2C(=O)N1SC(Cl)(Cl)Cl (centres undefined),outcome,[9],inactive
same,outcome,[4],inactive
same,AC50,[5],4.95 µM (active)
Cc1ccc(N=CN(C)C=Nc2ccc(C)cc2C)c(C)c1,AC50,[5],0.574 µM (active)
CCC(C)n1c(=O)[nH]c(C)c(Br)c1=O (centres undefined),AC50,[3],15.2 µM (active)
same,AC50,[5],14 µM (active)
Cn1c(-c2ccccc2)cc(-c2ccccc2)[n+]1C,AC50,[9],6.52 µM (active)
same,AC50,[7],12 µM (active)
same,AC50,[5],14.8 µM (active)
same,AC50,[10],1.32 µM (active)
same,AC50,[1],3.74 µM (active)
CC(C)Nc1nc(Cl)nc(NC(C)C)n1,AC50,[6],6.34 µM (active)
COC(=O)N(C(=O)N1CO[C@@]2(C(=O)OC)Cc3cc(Cl)ccc3C2=N1)c1ccc(OC(F)(F)F)cc1,outcome,[5],inactive

# — PubChem BioAssay (EPA / NIEHS)
